PubChem BioAssay (EPA / NIEHS)
“And” between values parts separate entries of the source, which are not always exact repeats. Equal values may be shown once. Records with an inconclusive call do not appear. More than one record can exist for a structure, and the calls need not agree. The source made the active and inactive calls. Rule for the calls: active = hit-call score of the fitted dose curve at least 0.9, where 1 is the maximum; inconclusive = response in the unintended direction; inactive = score below 0.9.

What follows are compounds tested against Nuclear receptor subfamily 1 group I member 2 (Mus musculus) (UniProt O54915) (assay: ATG_mPXR_XSP2: Attagene TRANS-FACTORIAL Multi-Species (XSP1) HepG2 Assay for mouse Pregnane X Receptor (PXR) (AID 2283831)).
Chain of Nuclear receptor subfamily 1 group I member 2 (Mus musculus) (O54915 whole entry, looked up): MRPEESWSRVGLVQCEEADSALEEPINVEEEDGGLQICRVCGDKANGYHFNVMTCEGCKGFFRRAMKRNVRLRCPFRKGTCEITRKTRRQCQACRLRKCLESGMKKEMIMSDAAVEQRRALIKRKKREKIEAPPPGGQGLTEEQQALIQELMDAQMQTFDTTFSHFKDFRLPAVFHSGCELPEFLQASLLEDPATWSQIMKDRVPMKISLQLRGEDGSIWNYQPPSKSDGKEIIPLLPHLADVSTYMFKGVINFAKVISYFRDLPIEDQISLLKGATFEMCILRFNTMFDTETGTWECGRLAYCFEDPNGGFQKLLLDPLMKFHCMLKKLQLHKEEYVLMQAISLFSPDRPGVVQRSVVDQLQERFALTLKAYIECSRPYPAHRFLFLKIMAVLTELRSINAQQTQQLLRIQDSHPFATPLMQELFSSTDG
Description: ATG_XSP2_multi-species_TRANS is a cell-based, multiplexed assay created by modifying the existing Attagene TRANS-FACTORIAL system to include a panel of nuclear receptors from some or all the following species: human (Homo sapiens), mouse (Mus musculus), frog (Xenopus laevis), zebrafish (Danio rerio), chicken (Gallus gallus), and turtle (Chrysemys picta). The ECOTOX-FACTORIAL format uses HepG2, a human liver cell line, with measurements taken at 24 hours after chemical dosing in a 24-well plate. Xsp2 included 3 nM 6-alpha-fluorotestosterone and 1.5 nM norgestrel to stimulate the androgen receptor.ATG_mPXR_XSP2 is one of 29 assay components measured or calculated from the ATG_XSP2_multi-species_TRANS assay. It is designed to make measurements of mRNA induction, a form of inducible reporter, as detected with fluorescence intensity signals by Reverse transcription polymerase chain reaction (RT-PCR) and Capillary electrophoresis technology.The assay endpoint ATG_mPXR_XSP2 was analyzed in the positive analysis fitting direction relative to DMSO as the negative control and baseline of activity. Using a type of inducible reporter, measures of mRNA for gain-of-signal activity can be used to understand the reporter gene at the transcription factor-level as they relate to the gene PXR. Furthermore, this assay endpoint can be referred to as a primary readout, because this assay has produced multiple assay endpoints where this one serves a reporter gene function. To generalize the intended target to other relatable targets, this assay endpoint is annotated to the nuclear receptor intended target family, where the subfamily is non-steroidal.
Human liver HepG2 cells are transiently transfected with multiple reporter transcription units (MRTUs) in 6-well plates using FuGene 6 reagent (Roche; 3 ml FuGene/1 mg DNA). The MRTU constructs are regulated by a cis-regulating element (promoter). […] A major difference between the CIS and TRANS system is that in CIS activities of endogenous TFs are measured, whereas the TRANS assay evaluates changes in activities of exogenous, chimeric NR-Gal4 proteins. […] At the end of 24 hour incubation, total RNA was isolated using TriZol reagent (Invitrogen). The isolated RNA is then reverse-transcribed using oligo(dT) primer and Mo-MLV reverse transcriptase (Invitrogen) with DNAse I (Ambion) treatment for 30 min. The one-tenth of the produced cDNA was amplified by PCR using Taq DNA polymerase (Invitrogen) and two reporter sequence-specific primers. The PCR products were fluorescently labeled by primer extension with 6-arboxyfluorescein (6-FAM) 5'-labeled reporter sequence-specific primer (2 min at 95 C, 20 s at 68 C and 10 min at 72 C) and these products were digested with 5U of HpaI (New England Biolabs) for 2h at 37 C. The fragments were purified using Qiaquick PCR columns (Qiagen), analyzed on an ABI 3130xL genetic analyzer (Applied Biosystems) with peak positions identified by using a set of X-rhodamine (ROX)-labeled MapMarker1000 molecular weight standards (BioVentures). The raw capillary electrophoresis data was processed using Attagraph software (Attagene).
With `CN(C)C(=O)Nc1ccc(Cl)c(Cl)c1` the AC50 was 6.9 µM (active) and the outcome was “inactive”.
`CCCCC(CC)CN1C(=O)C2C3C=CC(C3)C2C1=O` (configuration not stated) was tested, and the AC50 was 1.34 µM (active).
For `CCN(Cc1c(F)cccc1Cl)c1c([N+](=O)[O-])cc(C(F)(F)F)cc1[N+](=O)[O-]`, the AC50 was 284 nM (active) and 656 nM (active).
With `C#C[C@]1(O)CC[C@H]2[C@@H]3CCC4=CC(=O)CC[C@@H]4[C@H]3CC[C@@]21CC` the outcome was “inactive”.
In the case of `CSC(=O)c1cccc2nnsc12`, the outcome is reported as “inactive”.
`CC(=O)S[C@@H]1CC2=CC(=O)CC[C@]2(C)[C@H]2CC[C@@]3(C)[C@@H](CC[C@@]34CCC(=O)O4)[C@H]12` was tested, and the AC50 was 0.483 µM (active).
In the case of `CCCCC(CC)COC(=O)c1ccccc1C(=O)O` (configuration not stated), the AC50 is reported as 3.81 µM (active).
For `C=CCOC(Cn1ccnc1)c1ccc(Cl)cc1Cl` (configuration not stated), the AC50 was 1.34 µM (active).
For `Oc1ccc(C(c2ccc(O)cc2)C(Cl)(Cl)Cl)cc1`, the outcome was “inactive”.
`N[C@@H](Cc1cc(I)c(Oc2ccc(O)c(I)c2)c(I)c1)C(=O)O` was tested, and the AC50 was 22.7 µM (active).
For `CC1(C)C(C=C(Cl)Cl)C1C(=O)OCc1cccc(Oc2ccccc2)c1` (configuration not stated), the AC50 was 3.06 µM (active).
